Experimental findings from PubChem BioAssay (NCI) are described below.

Values joined by “and” are separate entries in the source; they are usually repeats but may differ in a detail not shown here. Identical values can stand only once. Compounds without any hit were thinned out: in the full panel of roughly 83,000, 20% have a hit.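 Testing used 96-well plates and a 48-hour single-concentration exposure. Example: -40 means 40% of the starting cells died.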 Active and inactive are the calls of the source. How the source made its calls: active means growth percent below 10; inactive means the rest.

In the test the test system is MDA-MB-468 breast. Nature of the test: NCI-60 one-dose screen, 48 h (100 = growth as untreated, 0 = no growth, -100 = all killed). To be noted: 10 µM unless noted.
Regarding `CC/C(=C(\c1ccc(OCCN2CCOCC2)cc1)c1ccc(OC(=O)Cc2ccccc2)cc1)c1ccc(Cl)cc1`, the growth is 104% (inactive).
`C/C=C/CC(C)C(O)[C@H](NC(=O)[C@@H]1CCCN1C(=O)C(C)(C)NC(=O)CCCCCCCCC)C(=O)N[C@@](C)(CC)C(=O)N[C@@H](CCC(N)=O)C(=O)N[C@H](CCC(N)=O)C(=O)NC(C)(C)C(=O)N[C@@](C)(CC)C(=O)N[C@@H](CCC(N)=O)C(=O)N[C@H](CC(C)C)C(=O)N[C@H](CO)CC(C)C` (stereo not given in full): the growth is 99.2% (inactive) and -78.2% (active).
Turning to `C[C@]12CCc3sc(Nc4ccc(F)cc4F)nc3C1=CC[C@@H]1[C@@H]2CC[C@]2(C)C(=O)CC[C@@H]12`, the growth was 23.3% (inactive).
As for `CC(=O)O[C@H](C[C@H](C(C)C)N(C)C(=O)[C@@H](NC(=O)[C@H]1CCCCN1C)C(C)C)c1nc(C(=O)N[C@@H](Cc2ccccc2)C[C@H](C)C(=O)O)c(C(C)C)s1`, the growth is 19.8% (inactive).
As for `O=NN1CCCc2cccc(O)c21`, the growth was 67.7% (inactive).
Next, `O=[N+]([O-])c1ccc2cnn(CSP(=S)(c3ccccc3)c3ccccc3)c2c1`: 43.1% (inactive); `Cc1ccc(N2CCN(CCC#N)CC2)cc1`: 105% (inactive).
As to `Cc1ccc(C(=O)OC(C(=O)O)C(OC(=O)c2ccc(C)cc2)C(=O)O)cc1` (stereo not given) (tested in a mixture with another compound), the growth is -12.2% (active).
To `C#C[C@]1(OC(=O)CCCCCC)CC[C@H]2[C@@H]3CCC4=CC(=O)CC[C@@H]4[C@H]3CC[C@@]21C` belongs 39.6% (inactive).
Turning to `CO[C@H]1CC[C@@]2(C)C(=CC[C@@H]3[C@@H]2CC[C@]2(C)C(=O)C(=O)C[C@@H]32)C1`, the growth was 102% (inactive).
To `Nc1c(Br)cc([N+](=O)[O-])cc1[N+](=O)[O-]` belongs 95.5% (inactive).
Turning to `COc1ccc(CN2CCN(Cc3ccccc3)CC2)c(O)c1`, the growth was 75.5% (inactive).
In the case of `c1ccc(-c2ccc3ccccc3[o+]2)cc1`, the growth is 94% (inactive).
To `CCOC(=O)/C(C#N)=C/c1ccc(N(CCCl)CCCl)cc1` belongs 64.2% (inactive); to `NC(=O)C(Cl)Cl`, 103% (inactive); to `COC(=O)[C@H]1[C@@H](O)[C@@]2(O)c3c(OC)cc(OC)cc3O[C@@]2(c2ccc(OC)cc2)[C@@H]1c1ccccc1`, -16.5% (active).
In the case of `CCC(C)[C@H]1C(=O)O[C@H](C(C)C)C(=O)N(C)[C@@H](C(C)C)C(=O)O[C@H](C(C)C)C(=O)N(C)[C@@H](C(C)C)C(=O)O[C@H](C(C)C)C(=O)N1C` (stereo not given in full), the growth was -0.302% (active).
Regarding `O=C(O)CNC(=O)C(Cl)(Cl)Cl`, the growth was 98.8% (inactive).
For the compound `CC[C@H](C)[C@H](NC(=O)CN(C)C)C(=O)N(C)[C@H](C[C@@H](OC(C)=O)c1nc(C(=O)NC23CC(C(=O)OC)(C2)C3)cs1)C(C)C`, the growth was -14.9% (active).
Turning to `CC(C)=CC1C(C(=O)OCc2cccc(Oc3ccccc3)c2)C1(C)C` (stereo not given), the growth was 100% (inactive).
With `COc1ccccc1N1CCN(CCc2c[nH]c3cc4c(cc23)OCO4)CC1`, the growth was 90% (inactive).
Next, `Cc1cc(N(CCCl)CCCl)ccc1C=Nc1cccnc1`: -74.8% (active); `CC12CCC3C(CCC4Cc5[nH]c6ccccc6c5CC43C)C1CCC2O` (stereo not given): 29.3% (inactive).
As for `COc1cc2c(cc1OC)[C@@H]1N(CC2)C(=O)c2ccccc2[C@@]1(C)C(=O)O`, the growth is 103% (inactive).
`Cc1cc(N(CCCl)CCCl)ccc1C=Nc1ccc(-c2csc(Cc3ccccc3)n2)cc1`: the growth is 39.3% (inactive).
Turning to `Cc1nnc([S-])o1.[Au+].c1ccc([PH+](c2ccccc2)c2ccccc2)cc1`, the growth was -6.44% (active).
To `Cn1cc(C2=C(c3cn(C4CCN(Cc5ccccn5)CC4)c4ccccc34)C(=O)NC2=O)c2ccccc21` belongs 119% (inactive); to `Cc1ccc(C(=O)O[C@H](C(=O)O)[C@H](OC(=O)c2ccc(C)cc2)C(=O)O)cc1`, 103% (inactive); to `CC(=O)O[C@H]1C(=O)[C@@]2(C)[C@H]([C@H](OC(=O)c3ccccc3)[C@]3(O)C[C@H](OC(=O)[C@H](OC(=O)OCC4COC(C)(C)O4)[C@@H](NC(=O)c4ccccc4)c4ccccc4)C(C)=C1C3(C)C)[C@]1(OC(C)=O)CO[C@@H]1C[C@@H]2O` (stereo not given in full), 2.65% (active).
To `CC(C)=CCc1c(O)c(C(=O)CC(C)C)c(O)c2c(-c3ccccc3)cc(=O)oc12` belongs 23.1% (inactive).
With `C[Se]/C=C1/C(=O)N(c2c(Cl)cccc2Cl)c2ccccc21`, the growth was -6.67% (active).
For the compound `C/C(=C\c1ccn(-c2ccccc2N)n1)[C@@H]1C[C@@H]2O[C@]2(C)CCC[C@H](C)[C@H](O)[C@@H](C)C(=O)C(C)(C)[C@@H](O)CC(=O)O1`, the growth was 0% (active).
To `C[C@]12CCC(=O)CC1CC[C@@H]1C2CC[C@@]2(C)C1CC[C@@H]2OC(=O)CC[Se][Se]CCC(=O)O[C@H]1CCC2[C@@H]3CCC4CC(=O)CC[C@]4(C)C3CC[C@@]21C` (stereo not given in full) belongs 77.5% (inactive).
As to `Cc1cc[c-]cc1.Fc1c[c-]c(-c2ccccn2)c(F)c1.[Pt+2].c1ccc([PH+](c2ccccc2)c2ccccn2)cc1`, the growth is 51% (inactive).
Regarding `O=[N+]([O-])c1cc(Cl)c(Cl)cc1Cl`, the growth is 102% (inactive) and 104% (inactive).
For the compound `Cc1cc(N(CCCl)CCCl)ccc1C=Nc1ccc2ccccc2c1`, the growth is -9.8% (active).
As for `C=CCN1C(=O)C(CC)(CCC(C)C)C(=O)NC1=S` (stereo not given), the growth is 102% (inactive).
In the case of `O=C(c1ccccc1O)c1[nH]c(Cl)c(Cl)c1-n1c(C(=O)c2ccccc2O)cc(Cl)c1Cl`, the growth is -13.8% (active).
`Oc1c(CCl)cc(Cl)cc1CCl`: the growth was 113% (inactive).
`N#Cc1c(-n2c(Br)c(Br)c3cc(Br)ccc32)[nH]c2c(Br)cc(Br)cc12`: the growth was -16.3% (active).
